This is one part of the list. Records with an inconclusive call do not appear. Calls of active or inactive are those of the source. The call rests on the fitted dose curve; in most records, active means well fitted inhibition curve with a large enough effect; inconclusive means small, poorly fitted or top-dose-only effect; inactive means no such curve, though single readings can be large or run the other way.

A short description of this assay: qHTS of pediatric cancer cell lines to identify multiple opportunities for drug repurposing: Orthogonal 3D viability screen for TC32 cells. As to conditions: TC32 3D spheroid viability, PI/Hoechst imaging, 72 h; series mostly up to 30.7 µM. From the text: Drug repurposing or repositioning has been offered as a strategy for drug development in oncology programs. This approach has special potential for childhood cancers and other rare or orphan diseases, where the expected return on new drug development has been a disincentive to pharmaceuticals. […] In this project we exploit the poly-pharmacology of drugs to discover new indications via phenotypic screening of a panel of 19 well-characterized cell lines derived from solid tumors seen in children and adolescents. The goal is to identify approved drugs with previously unrecognized anticancer properties that has the potential to reveal new mechanisms and biological processes involved in carcinogenesis or drug resistance. We employed a titration-based paradigm (quantitative high-throughput screening or qHTS), where all compounds were tested at multiple concentrations for their effect on cell viability. Concentration-response curves (CRCs) were derived directly from the primary screen, and both potency and efficacy values were used to identify compounds with robust bioactivity profiles. […] These two assays will be used to validate active compounds and assess the correlation of compound's potency in 2D vs 3D cultures on selected cell lines. Assay Submitter: Nathalia J. Martinez, National Center for Advancing Translational Sciences, National Institutes of Health, Rockville, MD, USA; email: natalia.martinez@nih.gov Shen, M et al. Quantitative high-throughput phenotypic screening of pediatric cancer cell lines identifies multiple opportunities for drug repurposing. Oncotarget 2017 Dec 19;9(4):4758-4772. PMID 29435139.
The cells were obtained from University of North Carolina (UNC), Pediatric Preclinical Testing Program (PPT), and Coriell Institute (CI). qHTS viability in 3D culture: Cells were assayed in phenol red-free growth media at a density of 1,000 cells/well, with the exception of Daoy, and SH-N-SH which were assayed at 1,500 cells/ well. Thirty muL of cells were dispensed into 384-well, ULA, round bottom plates (Corning) using a Multidrop dispenser. Plates were spun down at 1,000 rpm for 1 min and incubated at 37 degrees C, 5% CO2, under a humidified atmosphere for either 24 (Daoy) or 48 hours (all other cell lines) to allow spheroid formation. Ninety-two nanoliter of compounds and controls (neutral control DMSO or positive control bortezomib at final concentrations of 0.5 µM) were subsequently transferred via GNF Pintool. Plates were sealed using a breathable seal (Diversified Biotech, Dedham, MA) and incubated for 72 hours at 37 degrees C. Spheroid viability was first determined by high-content imaging using Hoechst 33342 and Propidium Iodide (PI, ThermoFisher Scientific), followed by addition of CellTiter-Glo 3D (Promega). Specifically, 3 µL/well of PBS containing a 1:500 dilution of both dyes was dispensed using Multidrop. Dyes were incubated for 1 hour before imaging using the Celigo Image Cytometer. Then, 20 µl of CellTiter-Glo 3D were added per well. Plates were incubated for 30 min at RT on a VWR microplate shaker (300 rpm) and analyzed for luminescence intensity using a ViewLux High-throughput CCD imager equipped with clear filters. Image analysis was done using the Celigo Tumorsphere 1+2+3 application software as previously described. […] The data were exported to Excel, and the average fluorescent intensities were used to calculate the ratio of PI over Hoechst, which was used to quantify viability. […]
As to `COC(=O)Nc1nc2ccc(Sc3ccccc3)cc2[nH]1`, the Potency was 810 nM (active). In the case of `CC(NCc1ccc2c(c1)nc(NC(=O)c1ccc(-c3cn[nH]c3)s1)n2CC(C)(C)O)C(C)(C)C` (stereo not given) it was 1620 nM (active); in that of `C=C1C(=CC=C2CCC[C@]3(C)[C@@H]([C@H](C)C=C[C@H](C)C(C)C)CC[C@@H]23)C[C@@H](O)C[C@@H]1O`, “inactive”.

As to `CC[C@H]1CN2CCc3cc(OC)c(OC)cc3[C@@H]2C[C@@H]1C[C@H]1NCCc2cc(OC)c(OC)cc21`, the Potency was 323 nM (active). In the case of `CC[C@]1(O)C[C@@H]2CN(CCc3c([nH]c4ccccc34)[C@@](C(=O)OC)(c3cc4c(cc3OC)N(C)[C@H]3[C@@](O)(C(=O)OC)[C@H](OC(C)=O)[C@]5(CC)C=CCN6CC[C@]43[C@@H]65)C2)C1` it was 32.3 nM (active).

Values taken from PubChem BioAssay AID1347139 (National Center for Advancing Translational Sciences (NCATS), 2019).
